Source: PubChem BioAssay (Tox21)
Results filed as inconclusive are left out. Entries that show only a call come without a potency. Active and inactive are the calls of the source. Calls follow the shape of the dose curve; as a rule, active = well fitted activation curve with a large enough effect in the signal ratio in the repeat runs (not every such curve was filed as active); inconclusive = weak or mixed curves; inactive = flat fitted curve, though single readings scatter; the % refers to the signal ratio.

Experiment: p53 small molecule agonists, cell-based qHTS assay (AID 1963582)
Conditions: HCT-116 p53RE-bla reporter, beta-lactamase FRET ratio, 16 h; series mostly up to 66 µM
Description: National Center for Advancing Translational Sciences [NCATS]
Division of Preclinical Innovation [DPI]
U.S. Environmental Protection Agency [EPA]
National Institutes of Environmental Health Sciences [NIEHS]
National Toxicology Program [NTP]
U.S. Food and Drug Administration [FDA]
p53, a tumor suppressor protein, is activated following cellular insult, including DNA damage and other cellular stresses. The activation of p53 regulates cell fate by inducing DNA repair, cell cycle arrest, apoptosis, or cellular senescence. The activation of p53, therefore, is a good indicator of DNA damage and other cellular stresses. […] The activation of the reporter gene under culture conditions can be detected by fluorescence intensity. This cell line was used to screen the Tox21 10K compound library in a 1536-well plate format and to identify agonists that activate the p53 signaling pathway.
Tox21 Assay Protocol Summary:
The p53RE-bla cells were dispensed at 4,000 cells/5 ul/well in 1536-well black wall/clear bottom plates using a Multidrop dispenser. After the assay plates were incubated at a 37 C/5% CO2 incubator for 5 hours, 23 nL of compounds dissolved in DMSO, positive controls or DMSO only was transferred to the assay plate by a pin tool. The plates were incubated at 37 C for 16 hours. After 1 uL of LiveBLAzerTM B/G FRET substrate was added using a Flying Reagent Dispenser, the plates were incubated at room temperature for 2 hours, and fluorescence intensity was measured by an Envision plate reader.

Row | SMILES | Potency
1 | CC(=O)CCC=C(C)C | inactive
2 | NCCS(=O)(=O)O | inactive
3 | Cc1ccc(O)cc1 | inactive
4 | COc1ccc(OC)cc1 | inactive
5 | CC(=O)c1ccc(S(=O)(=O)NC(=O)NC2CCCCC2)cc1 | inactive
6 | Nc1c2c(nc3ccccc13)CCCC2 | inactive
7 | CC1CCC2CC1C2(C)C (stereo not given) | inactive
8 | CCCCC(CC)CO (stereo not given) | inactive
9 | Cc1cccc(C)c1O | inactive
10 | C=C1C2CCC(C2)C1(C)C (stereo not given) | inactive
11 | CCNC(=S)NCC | inactive
12 | O=C(O)CCCCCCCCC(=O)O | inactive
13 | CCCCCC1C(=O)CCC1CC(=O)OC (stereo not given) | inactive
14 | CN(C)CCCN | inactive
15 | CC(O)COCC(C)O (stereo not given) | inactive
16 | CCCCC(CC)COC(=O)CCCCC(=O)OCC(CC)CCCC (stereo not given) | inactive
17 | CC(=O)OC(C)(C)C1CC=C(C)CC1 (stereo not given) | inactive
18 | O=C(O)CC(C(=O)O)C(CC(=O)O)C(=O)O (stereo not given) | inactive
19 | OC[C@H]1O[C@@H](Oc2ccc(O)cc2)[C@H](O)[C@@H](O)[C@@H]1O | inactive
20 | CC(=O)c1ccc(O)cc1 | inactive

Row | SMILES | Potency
21 | CCCCOCCO | inactive
22 | C=CCc1ccc(OC)c(OC)c1 | inactive
23 | COCCOC(=O)c1ccccc1C(=O)OCCOC | inactive
24 | Nc1cccc(C(F)(F)F)c1 | inactive
25 | CC(C)(C)[C@@H](O)[C@@H](Cc1ccc(Cl)cc1)n1cncn1 | inactive
26 | COc1ccc2[nH]cc(CCNC(C)=O)c2c1 | inactive
27 | Cc1cc(Cc2ccc(N)c(C)c2)ccc1N | inactive
28 | OC(Cn1cncn1)(Cn1cncn1)c1ccc(F)cc1F | inactive
29 | CC(=O)Nc1nnc(S(N)(=O)=O)s1 | inactive
30 | NC(=O)N/N=C/c1ccc([N+](=O)[O-])o1 | inactive
31 | OC[C@@H](O)[C@@H](O[C@@H]1O[C@H](CO)[C@H](O)[C@H](O)[C@H]1O)[C@H](O)[C@@H](O)CO | inactive
32 | CCCCN(CCCC)CCCC | inactive
33 | CCCCCCCCCCCCCCCC(=O)OC(C)C | inactive
34 | COC(=O)CC(=O)OC | inactive
35 | C=CC(=O)OCCC(=O)O | inactive
36 | O=Cc1ccc(CO)o1 | inactive
37 | C[C@]12C=CC(=O)C=C1CC[C@@H]1[C@@H]2[C@@H](O)C[C@@]2(C)[C@H]1CC[C@]2(O)C(=O)CO | inactive
38 | CC(=O)O[C@]1(C(C)=O)CC[C@H]2[C@@H]3C=C(Cl)C4=CC(=O)CC[C@]4(C)[C@H]3CC[C@@]21C | inactive
39 | CCCCCCCCCC(=O)O | inactive
40 | Cc1ccc(S(=O)(=O)NCl)cc1 | inactive
